# Measurements from the supplement of paper PMC6555819.
# Legend:
# Experiment in all cases: PBM binding z-score (relative to random genomic background probes); higher = stronger binding; sequences stand for … in GC…GCGATTGACAGCGTAGAATGAAGG
# [1] = test system: RARb homodimer (NR concentration 270 nM)
# How it was run: (§1)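 Regression normalization was applied to scanned fluorescence from custom Agilent 4×180K protein-binding microarrays. Before scanning, arrays were incubated 1 h with ligand-free nuclear receptor dimers, and binding was detected with antibodies against each partner (one per run). Binding z-scores use the random background probes as reference.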
# [2] = test system: RARg:RXRa (NR concentration 270 nM, RXRa partner concentration 90 nM)
# How it was run: as §1
# [3] = test system: RARg homodimer (NR concentration 270 nM)
# How it was run: as §1
# [4] = test system: RXRa DBDmut IVT, anti-RXR (DBD mutation: RXRa K156A/R161A, NR concentration 90 nM)
# How it was run: as §1
# [5] = test system: RXRa homodimer (NR concentration 180 nM)
# How it was run: as §1
# [6] = test system: THRa:RXRa (NR concentration 90 nM, RXRa partner concentration 90 nM)
# How it was run: as §1
# [7] = test system: THRa homodimer (NR concentration 90 nM)
# How it was run: as §1
# [8] = test system: VDR homodimer (NR concentration 270 nM)
# How it was run: as §1
sequence,measurement,setting,value
TCTCAAAGTTCAAAGGTAACGTAAGTATCCACAC,PBM binding z-score,[1],4.13
same,PBM binding z-score,[2],6.13
same,PBM binding z-score,[3],6.25
same,PBM binding z-score,[4],4.59
same,PBM binding z-score,[5],7.17
same,PBM binding z-score,[6],3.46
same,PBM binding z-score,[7],0.566
same,PBM binding z-score,[8],4.09
CGTCCAAGGTCAATGCTAGGTGAGTGAAAGCATT,PBM binding z-score,[1],3.95
same,PBM binding z-score,[2],5.76
same,PBM binding z-score,[3],6.07
same,PBM binding z-score,[4],3.39
same,PBM binding z-score,[5],4.73
same,PBM binding z-score,[6],3.92
same,PBM binding z-score,[7],2.34
same,PBM binding z-score,[8],2.15
ATATCTAGGTTATCGGGTCATTCAGTTTGCGCAT,PBM binding z-score,[1],3.52
same,PBM binding z-score,[2],3.54
same,PBM binding z-score,[3],2.81
same,PBM binding z-score,[4],1.81
same,PBM binding z-score,[5],3.51
same,PBM binding z-score,[6],3.67
same,PBM binding z-score,[7],3.5
same,PBM binding z-score,[8],4.19
CGTCCAAGGTCAATGCTAGGTCAGTCAAAGCATT,PBM binding z-score,[1],5.08
same,PBM binding z-score,[2],7.7
same,PBM binding z-score,[3],6.73
same,PBM binding z-score,[4],3.62
same,PBM binding z-score,[5],5.82
same,PBM binding z-score,[6],4.52
same,PBM binding z-score,[7],2.99
same,PBM binding z-score,[8],3.23
CGTCCAAGGTCAAGGTCAGTGGAAGAGACTCGAA,PBM binding z-score,[1],5.13
same,PBM binding z-score,[2],6.64
same,PBM binding z-score,[3],7.58
same,PBM binding z-score,[4],3.79
same,PBM binding z-score,[5],6.05
same,PBM binding z-score,[6],4.21
same,PBM binding z-score,[7],3.67
same,PBM binding z-score,[8],3.15
ACTAGTTCGTCAGCTGAGGTCACACACAATTCGG,PBM binding z-score,[1],4.27
same,PBM binding z-score,[2],4.08
same,PBM binding z-score,[3],3.93
same,PBM binding z-score,[4],3.38
same,PBM binding z-score,[5],4.37
same,PBM binding z-score,[6],4.66
same,PBM binding z-score,[7],5.07
same,PBM binding z-score,[8],4.73
GGAACGAGGGCAAGGTTGATAGCATCTGTCGACG,PBM binding z-score,[1],1.67
same,PBM binding z-score,[2],1.67
same,PBM binding z-score,[3],1.88
same,PBM binding z-score,[4],1.72
same,PBM binding z-score,[5],1.32
same,PBM binding z-score,[6],1.45
same,PBM binding z-score,[7],0.156
same,PBM binding z-score,[8],1.39
CGAACGAGGGCATGATTTGATAGCAAATGCCGAT,PBM binding z-score,[1],0.522
same,PBM binding z-score,[2],0.771
same,PBM binding z-score,[3],1.19
same,PBM binding z-score,[4],1.99
same,PBM binding z-score,[5],0.631
same,PBM binding z-score,[6],0.985
same,PBM binding z-score,[7],-0.278
same,PBM binding z-score,[8],0.561
CGGCCTAGGTCAGGGCCAGTATAGGAGGAACGTT,PBM binding z-score,[1],2.4
same,PBM binding z-score,[2],2.84
same,PBM binding z-score,[3],3.41
same,PBM binding z-score,[4],-0.731
same,PBM binding z-score,[5],1.5
same,PBM binding z-score,[6],1.8
same,PBM binding z-score,[7],0.0895
same,PBM binding z-score,[8],-0.395
CAAACTAGGTGAAAGGTCAAAGTCGAGCCAACCA,PBM binding z-score,[1],4.61
same,PBM binding z-score,[2],7.35
same,PBM binding z-score,[3],6.17
same,PBM binding z-score,[4],2.27
same,PBM binding z-score,[5],8.91
same,PBM binding z-score,[6],4.19
same,PBM binding z-score,[7],1.31
same,PBM binding z-score,[8],2.49
ACTATTAGTTGACTTAGGGCAACCGGTACGACGC,PBM binding z-score,[1],1.12
same,PBM binding z-score,[2],0.684
same,PBM binding z-score,[3],0.734
same,PBM binding z-score,[4],0.426
same,PBM binding z-score,[5],0.446
same,PBM binding z-score,[6],1.47
same,PBM binding z-score,[7],0.512
same,PBM binding z-score,[8],0.456
ATCTCTAGGTAAAAGTCCAGTGAATCCCGAGGAT,PBM binding z-score,[1],-0.174
same,PBM binding z-score,[2],0.275
same,PBM binding z-score,[3],0.393
same,PBM binding z-score,[4],-0.403
same,PBM binding z-score,[5],-0.00664
same,PBM binding z-score,[6],0.296
same,PBM binding z-score,[7],0.175
same,PBM binding z-score,[8],0.187
CCTACTGGGCCAAAAAGGGCATTGATGCCGATAA,PBM binding z-score,[1],1.32
same,PBM binding z-score,[2],0.413
same,PBM binding z-score,[3],0.776
same,PBM binding z-score,[4],-0.51
same,PBM binding z-score,[5],0.0736
same,PBM binding z-score,[6],0.26
same,PBM binding z-score,[7],-0.987
same,PBM binding z-score,[8],0.107
AGAATGAGGTTATTAAGGTCAGGGAATTGCGGTC,PBM binding z-score,[1],4.31
same,PBM binding z-score,[2],4.16
same,PBM binding z-score,[3],3.63
same,PBM binding z-score,[4],2.88
same,PBM binding z-score,[5],4.62
same,PBM binding z-score,[6],4.71
same,PBM binding z-score,[7],5.16
same,PBM binding z-score,[8],4.86
ACTATTAGTTGAGATGAGGGCAACCGATAGGTTG,PBM binding z-score,[1],1.05
same,PBM binding z-score,[2],0.932
same,PBM binding z-score,[3],0.979
same,PBM binding z-score,[4],0.642
same,PBM binding z-score,[5],0.671
same,PBM binding z-score,[6],2.84
same,PBM binding z-score,[7],0.833
same,PBM binding z-score,[8],1.18
CGAACTAGGGCATGAGTTGATAGCAAATGCCGAT,PBM binding z-score,[1],0.222
same,PBM binding z-score,[2],0.852
same,PBM binding z-score,[3],0.834
same,PBM binding z-score,[4],0.394
same,PBM binding z-score,[5],0.388
same,PBM binding z-score,[6],0.0506
same,PBM binding z-score,[7],-0.493
same,PBM binding z-score,[8],0.329
CCGACTGGGGCATAAGGTTACCCTAAGCCAGCCC,PBM binding z-score,[1],1.42
same,PBM binding z-score,[2],1.27
same,PBM binding z-score,[3],0.806
same,PBM binding z-score,[4],-0.487
same,PBM binding z-score,[5],1.07
same,PBM binding z-score,[6],1.79
same,PBM binding z-score,[7],1.55
same,PBM binding z-score,[8],-0.217
GCTAGCAGGCCATTTCGGTCACTCAATGACGGGC,PBM binding z-score,[1],1.03
same,PBM binding z-score,[2],0.276
same,PBM binding z-score,[3],0.793
same,PBM binding z-score,[4],0.0509
same,PBM binding z-score,[5],-0.116
same,PBM binding z-score,[6],0.245
same,PBM binding z-score,[7],-0.53
same,PBM binding z-score,[8],-0.487
ATCTCAAGGTAACAAGTTCAGTGAAAGAGAGGAC,PBM binding z-score,[1],2.19
same,PBM binding z-score,[2],1.79
same,PBM binding z-score,[3],1.79
same,PBM binding z-score,[4],1.34
same,PBM binding z-score,[5],1.23
same,PBM binding z-score,[6],2.16
same,PBM binding z-score,[7],1.54
same,PBM binding z-score,[8],2.9
ATCACTAGGTAAAAGTTCAGTGAATCCCGAGGAT,PBM binding z-score,[1],2.5
same,PBM binding z-score,[2],2.11
same,PBM binding z-score,[3],1.85
same,PBM binding z-score,[4],0.717
same,PBM binding z-score,[5],1.85
same,PBM binding z-score,[6],1.32
same,PBM binding z-score,[7],0.468
same,PBM binding z-score,[8],1.8
TCTCGGAGGGCACGAAAGGTCAGAGCTCGACATC,PBM binding z-score,[1],5.03
same,PBM binding z-score,[2],6.01
same,PBM binding z-score,[3],6.16
same,PBM binding z-score,[4],1.09
same,PBM binding z-score,[5],5.58
same,PBM binding z-score,[6],4.4
same,PBM binding z-score,[7],0.163
same,PBM binding z-score,[8],1.1
TCTTGTAGATCAAGCAGGATAAGAAAGCCTGAGT,PBM binding z-score,[1],-0.48
same,PBM binding z-score,[2],-0.278
same,PBM binding z-score,[3],-0.0385
same,PBM binding z-score,[4],0.533
same,PBM binding z-score,[5],-0.0789
same,PBM binding z-score,[6],-0.341
same,PBM binding z-score,[7],-0.704
same,PBM binding z-score,[8],0.105
CCGACTGGAGCATAAGGTTACCATAAGCCAGCCC,PBM binding z-score,[1],1.28
same,PBM binding z-score,[2],0.447
same,PBM binding z-score,[3],0.266
same,PBM binding z-score,[4],0.0357
same,PBM binding z-score,[5],0.901
same,PBM binding z-score,[6],1.96
same,PBM binding z-score,[7],1.77
same,PBM binding z-score,[8],0.144
ATCTCAAGGTAAAAGTTCAGTGAATCCCGAGGAT,PBM binding z-score,[1],2.4
same,PBM binding z-score,[2],2.29
same,PBM binding z-score,[3],1.96
same,PBM binding z-score,[4],0.614
same,PBM binding z-score,[5],2.21
same,PBM binding z-score,[6],1.94
same,PBM binding z-score,[7],0.529
same,PBM binding z-score,[8],1.28
CAAACTAGGTCACAGAGGTGAAAGTCCGTGCGTA,PBM binding z-score,[1],3.98
same,PBM binding z-score,[2],5.15
same,PBM binding z-score,[3],5.24
same,PBM binding z-score,[4],1.76
same,PBM binding z-score,[5],4.44
same,PBM binding z-score,[6],3.9
same,PBM binding z-score,[7],2.28
same,PBM binding z-score,[8],2.6
GATACAGGGTCAGCTAGATGCCAGAGTATGGAAA,PBM binding z-score,[1],2.84
same,PBM binding z-score,[2],4.95
same,PBM binding z-score,[3],4.12
same,PBM binding z-score,[4],1.23
same,PBM binding z-score,[5],4.38
same,PBM binding z-score,[6],2.87
same,PBM binding z-score,[7],0.0826
same,PBM binding z-score,[8],0.494
CTCGAAAGGTCTTGCTCAGGTGAGTATACCAAAC,PBM binding z-score,[1],1.29
same,PBM binding z-score,[2],1.52
same,PBM binding z-score,[3],1.33
same,PBM binding z-score,[4],0.0538
same,PBM binding z-score,[5],0.775
same,PBM binding z-score,[6],2.67
same,PBM binding z-score,[7],0.893
same,PBM binding z-score,[8],-0.0365
GCTACTGGGGCATCAGCAGGTTACCATAACTTAA,PBM binding z-score,[1],0.946
same,PBM binding z-score,[2],0.791
same,PBM binding z-score,[3],0.586
same,PBM binding z-score,[4],0.403
same,PBM binding z-score,[5],0.169
same,PBM binding z-score,[6],1.09
same,PBM binding z-score,[7],0.00611
same,PBM binding z-score,[8],-0.67
AGAATGAGGTTACCAAAGATCAGGGAAACGCTTG,PBM binding z-score,[1],0.765
same,PBM binding z-score,[2],2.19
same,PBM binding z-score,[3],1.68
same,PBM binding z-score,[4],1.25
same,PBM binding z-score,[5],2.57
same,PBM binding z-score,[6],3.04
same,PBM binding z-score,[7],0.9
same,PBM binding z-score,[8],0.1
